SMILES strings stand for the structures. The panel holds about 79,000 compounds, 15% with a hit somewhere; the sample as a whole holds those more often. Unmarked numbers belong to inactive results. No stated cut-off is given here; in the data, active means growth inhibition above about 70%; inactive means the rest.

This assay can be described thus: NCI Yeast Anticancer Drug Screen. Data for the mlh1 rad18 strain (AID 175). The conditions noted are these: S. cerevisiae mlh1 rad18 strain growth inhibition; at 50.0 µM; hits give high values. The gist of the method:
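Genetically defined yeast (DNA repair-deficient) exposed to compounds; growth inhibition determined relative to vehicle.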
Consider `CC(=O)c1c(P(=O)(OC(C)C)OC(C)C)nn(-c2ccc([N+](=O)[O-])cc2)c1C`, for which the growth inhibition was 32.2%.

On to `COc1ccc(C2(C)OCCCC2([NH-])C[NH-])cc1.[Cl][Pt+2][Cl]` (stereo not given), for which the growth inhibition is 9.45%.

Regarding `O=C1C2CCCCC2C(=O)N1O` (stereo not given), the growth inhibition was 9.25%.

Take `c1ccc2c3c(ccc2c1)CCC3`: the growth inhibition was -12.4%.

Take `Cc1cccc(OS(=O)(=O)c2ccccc2)c1`: the growth inhibition was 24.8%.

In the case of `O=C1OCC(CN2CCC(n3c(=O)[nH]c4ccccc43)CC2)=C1c1ccccc1`, the growth inhibition is -35.9%.

With `O=C(O)/C=C\c1ccc(OC(=O)c2ccccc2)cc1`, the growth inhibition is 33.1%.

As to `C=CCC1=C(C)C[C@@H]2CCC(=O)C=C12`, the growth inhibition is 5.5%.

For `O=c1c2cc3c(cc2[nH]c2ncccc12)OCO3`, the growth inhibition was 26.3%.

With `NC(CCCC(N)C(=O)c1ccccc1)C(=O)c1ccccc1` (stereo not given), the growth inhibition was 3.35%.

`CC(=O)NC1=C(C)C(=O)c2c(nc3n2CCC3OC(=O)c2ccccc2)C1=N` (stereo not given): the growth inhibition was -34%.

As for `COC(=O)C1(C(=O)OC)OC(c2ccc(OC)cc2)[C@H]2C(=O)N(C)C(=O)[C@H]21` (stereo not given in full), the growth inhibition was 15.3%.

For the compound `CCOC(=O)c1ccc(N=Cc2cccs2)cc1`, the growth inhibition is 17.4%.

For the compound `CSc1nc(NN)c([N+](=O)[O-])c(SC)n1`, the growth inhibition was 15.6%.

Regarding `COC(=O)c1ccc(OCc2ccc3nc(OC)c(OC)nc3c2)cc1`, the growth inhibition is -37%.

As to `O=S(=O)(CCl)Nc1ccncc1`, the growth inhibition is -16.8%.

In the case of `CCOC(=O)c1ccc(NC(=O)Oc2ccc(SC)cc2)cc1`, the growth inhibition was 6.9%.

Turning to `CC(=O)Nc1ccc2c(=O)cc[nH]c2n1`, the growth inhibition was 31.2%.

On to `C=C(Cl)C(C)(Cl)CCC(Cl)C(C)(C)Cl` (stereo not given), for which the growth inhibition was 25.3%.

On to `COC(=O)c1[nH]c(=O)[nH]c(=S)c1N`, for which the growth inhibition is -15.8%.

Turning to `CCC/C=N/NC(=O)CCCCCCCCCCCCCCCCC`, the growth inhibition was 14.3%.

Turning to `O=[N+]([O-])c1ccccc1-c1ccccc1CO`, the growth inhibition was -28.9%.

`CC[Si](C)(C)COC(N)=O`: the growth inhibition is -37%.

Turning to `CCCCCCCCCCC(CCCCCCCCCC)C1CCCC1`, the growth inhibition was -12.9%.

Consider `C[N+](C)(C)Cc1ccc2ccccc2c1CC(O)(c1ccccc1)c1ccccc1`, for which the growth inhibition is 9.8%.

Consider `CC/C=C/CC(=O)NCc1ccc(O)c(OC)c1`, for which the growth inhibition is -16.7%.

With `COc1ccc(S(=O)(=O)N/N=C\c2cc(I)cc(I)c2O)cc1`, the growth inhibition was 5.1%.

Turning to `CCC(=C(c1ccc(OCc2ccccc2)cc1)c1ccc(OCc2ccccc2)cc1)c1ccc(OC)cc1`, the growth inhibition was -14.3%.

On to `O=C1/C(=N\N(C(=O)c2ccccc2)c2ccccc2)c2cccc3cccc1c23`, for which the growth inhibition was 35.9%.

With `CC(=O)Nc1ccc2oc(=O)[nH]c(=O)c2c1`, the growth inhibition is -0.55%.

Consider `[Cl][Pt+2][Cl].[NH-]CC(O)c1ccc2oc3ccccc3c2c1.[NH-]CC(O)c1ccc2oc3ccccc3c2c1` (stereo not given), for which the growth inhibition is 17.6%.

Consider `Cc1cc(N(CCCOS(C)(=O)=O)CCCOS(C)(=O)=O)ccc1C=Nc1cc(Cl)c(O)c(Cl)c1`, for which the growth inhibition is 54.5%.

As to `CCOCCOC(=O)c1ccc(C(N)=NC)cc1`, the growth inhibition was 5.8%.

Regarding `Cn1c(=O)c2c3ccccc3c(C(=O)c3ccccc3)n2c2ccccc21`, the growth inhibition was 34.4%.

On to `Nc1nc(Cl)cc(Oc2ccc(Cl)cc2)n1`, for which the growth inhibition is -30.6%.

With `CCCNC(=O)c1cccc(-c2cccc(C(=O)NCCC)c2)c1`, the growth inhibition is 31.6%.

Regarding `O=C(NC1CCCCC1)/C(=C\c1ccc(/C=C(/NC(=O)c2ccccc2)C(=O)NC2CCCCC2)cc1)NC(=O)c1ccccc1`, the growth inhibition was -20.8%.

Regarding `CC(=O)OCC1COC(C2CC=CCC2C)O1` (stereo not given), the growth inhibition is -7.6%.

For the compound `CC(C)(C)Nc1ccc([N+](=O)[O-])cc1[N+](=O)[O-]`, the growth inhibition is -10.7%.

Consider `CNc1ccc(OC)cc1`, for which the growth inhibition is 3.25%.

These data come from PubChem BioAssay (NCI).
